Data as given in PubChem BioAssay.
Calls of active or inactive are those of the source.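 How the source made its calls, unless noted: active means inhibition of the reporter signal at or above 50%; inactive means inhibition below 50%.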

What was measured:
[1] = inhibitors of TNFa-induced NFkB p65 translocation, primary screen, imaging, HUVEC, MLSMR starter and 10KST1 sets (AID 438;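 active means inhibition above 20% together with a positive visual image hit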;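 further: compound added about 3h40 before a 20 min TNFalpha stimulation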;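 on inhibition: signal is the nuclear over cytoplasmic p65 intensity ratio per well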); conditions: HUVEC TNFa-induced p65 nuclear translocation; cell count: measured here: nuclei count (cytotoxicity indicator), at 2.08 µM; inhibition: at 2 µM, stronger effect = higher value, 0% TNFa-plus-vehicle, 100% no-TNFa wells
[2] = inhibitors of mutant huntingtin aggregation, primary screen, imaging, exon1htt(103Q)mCFP cells, high-content imaging (AID 483;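 active means visual image review flags a hit and inhibition of aggregation exceeds 20%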;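 further: compound exposure lasted 3 days before fixation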;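 on nuclei count: percent of the per-plate median nuclei count of sample wells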); conditions: exon1htt(103Q)mCFP cell line, aggregate imaging, at 2 µM; inhibition of aggregation: stronger effect = higher value; nuclei count: measured here: cell count, toxicity
[3] = inhibitors of E-selectin induction by TNFa, primary screen, imaging, HUVEC, immunofluorescence, MLSMR starter and 10KST1 sets (AID 487;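 active means visually confirmed hit in the image check and inhibition above 20%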;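 on inhibition: signal is fraction of cell area covered by stained E-selectin grains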;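 on nuclei count: 100% = median nuclei count of all wells on the same plate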); conditions: HUVEC TNFalpha-induced E-selectin immunofluorescence imaging, at 2 µM; inhibition: stronger effect = higher value; nuclei count: measured here: cell number, toxicity
[4] = biological target: Voltage-gated potassium channel subunit beta-2 (Rattus norvegicus) (UniProt P62483); assay: KvBeta enzyme negative modulators, primary screen, biochemical, NADPH fluorescence (AID 622;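 active means fluorescence slope higher than the sample average by over 3 SD, cut at about -0.22 in these data, passing the limit was not always enough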;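 further: slope of raw intensity against log time taken from 70 to 1610 s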); conditions: recombinant KvBeta, 4-cyanobenzaldehyde reduction, at 10 µM, stronger effect = higher value
[5] = biological target: Voltage-gated potassium channel subunit beta-2 (Rattus norvegicus) (UniProt P62483); assay: KvBeta positive modulators, primary screen, biochemical, NADPH fluorescence (AID 623;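 active means NADPH fluorescence slope more negative than the mean of all samples by about 3 SD, 99.7% confidence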;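 further: fluorescence intensity change per second fitted from 20 to 320 s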); conditions: Recombinant KvBeta, NADPH fluorescence decrease slope, 10 min; at 10 µM; stronger effect = lower value
[6] = biological target: Alpha-2C adrenergic receptor (Homo sapiens) (UniProt P18825); assay: modulators of alpha2C/GIRK thallium flux, primary screen, cell-based, HEK293 alpha2C/GIRK1/2 (AID 624;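 active means fluorescence slope after compound addition differing from the mean of all screened samples at 99.7% confidence, in either direction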;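 further: slope of fluorescence ratio to pre-addition baseline per second over 15 to 24 s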); conditions: thallium flux BTC fluorescence, at 10 µM, actives lie on both sides
[7] = inhibitors of Sendai virus-induced IRF3 signaling, primary screen, TLR/RLR signaling modifier project, cell-based, Sendai virus stimulus, luciferase, 10K MLSCN set (AID 602276;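 active means inhibition at or above 50% at 10 µM; inactive means inhibition below 50%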;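 further: firefly luciferase from ISG56 promoter only with Renilla not read in this screen; 0% = Sendai virus plus DMSO and 100% = medium plus DMSO without virus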); conditions: HEK293 RL24 IRF3 luciferase reporter, at 10 µM, stronger effect = higher value
[8] = inhibitors of poly I:C-induced TLR3 signaling, primary screen, cell-based, poly I:C stimulus, luciferase, 10K MLSCN set (AID 602277); conditions: HEK293-TLR3 RL24 IRF3 luciferase reporter, at 10 µM, stronger effect = higher value

Alpha-2C adrenergic receptor (Homo sapiens), sequence (P18825 whole entry, looked up): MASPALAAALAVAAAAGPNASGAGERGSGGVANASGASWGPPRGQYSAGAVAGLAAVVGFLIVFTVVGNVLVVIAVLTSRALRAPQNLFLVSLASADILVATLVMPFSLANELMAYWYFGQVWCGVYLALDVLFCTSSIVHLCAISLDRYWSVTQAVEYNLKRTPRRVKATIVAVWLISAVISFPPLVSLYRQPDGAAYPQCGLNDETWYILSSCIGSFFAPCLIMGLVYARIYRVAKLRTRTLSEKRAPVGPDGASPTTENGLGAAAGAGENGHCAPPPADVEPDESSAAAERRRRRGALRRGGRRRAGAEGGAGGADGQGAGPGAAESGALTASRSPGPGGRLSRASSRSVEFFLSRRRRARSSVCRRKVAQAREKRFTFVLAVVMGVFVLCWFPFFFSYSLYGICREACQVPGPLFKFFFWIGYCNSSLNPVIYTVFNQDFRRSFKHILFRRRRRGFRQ
Voltage-gated potassium channel subunit beta-2 (Rattus norvegicus), sequence (P62483 whole entry, looked up): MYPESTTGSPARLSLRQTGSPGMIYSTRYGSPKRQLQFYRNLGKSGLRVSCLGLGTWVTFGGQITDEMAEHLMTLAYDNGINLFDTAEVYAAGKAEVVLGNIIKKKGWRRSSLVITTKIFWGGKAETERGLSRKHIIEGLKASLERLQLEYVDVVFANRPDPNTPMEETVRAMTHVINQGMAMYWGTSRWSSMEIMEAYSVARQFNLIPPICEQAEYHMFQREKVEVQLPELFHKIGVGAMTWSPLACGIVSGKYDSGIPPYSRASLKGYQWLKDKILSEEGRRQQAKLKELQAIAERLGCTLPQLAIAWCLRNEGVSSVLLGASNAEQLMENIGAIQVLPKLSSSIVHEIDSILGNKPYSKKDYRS

Row | Compound | cell count [1] | inhibition [1] | inhibition of aggregation [2] | nuclei count [2] | inhibition [3] | nuclei count [3] | fluorescence slope [4] | NADPH fluorescence slope [5] | slope [6] | inhibition [7] | inhibition [8]
1 | CN1CCN(CCCNC(=O)Cn2ncc3c4ccccc4n(C)c3c2=O)CC1 | 479 | -2.6% (inactive) | -7.2% (inactive) | 98% | -69.4% (inactive) | 100% | -0.615 (inactive) | -1.6e-07 (inactive) | 0.0065 (inactive) | -10.3% (inactive) | 35.3% (inactive)
2 | C/C(Cl)=C/Cn1c(SCc2ccc(Cl)cc2)nc2c1c(=O)[nH]c(=O)n2C | 551 | -9.4% (inactive) | 10.9% (inactive) | 108% | 15% (inactive) | 96.1% | -0.513 (inactive) | -2.3e-05 (inactive) | 0.00751 (inactive) | 4.08% (inactive) | 12% (inactive)
3 | Cc1ccc(NC(=O)C2CCCN2S(=O)(=O)c2cccc3cccnc23)cc1F (stereo not drawn) | 577 | -1.1% (inactive) | 3.5% (inactive) | 71.6% | -56.2% (inactive) | 100% | -0.55 (inactive) | -3.9e-05 (inactive) | 0.00633 (inactive) | 9.99% (inactive) | 33.6% (inactive)
4 | O=S(=O)(c1ccc(F)c(Cl)c1)N1CCCC1 | 331 | 2.2% (inactive) | 8.7% (inactive) | 98.5% | 31.8% (inactive) | 99.6% | -0.486 (inactive) | -1e-05 (inactive) | 0.00653 (inactive) | 2.45% (inactive) | 30.3% (inactive)
5 | CC(C)C[C@H](NC(=O)Nc1cccc(C(F)(F)F)c1)C(=O)O | 393 | -9.8% (inactive) | 9.1% (inactive) | 70.6% | -25.5% (inactive) | 97.8% | -0.493 (inactive) | 4.1e-05 (inactive) | 0.00499 (inactive) | -1.3% (inactive) | 6.75% (inactive)
6 | CCCSc1nnc(-c2ccccc2NC(=O)CC)c(=O)[nH]1 | 632 | -9.3% (inactive) | -17.5% (inactive) | 86.8% | -43.8% (inactive) | 96.6% | -0.412 (inactive) | -4.2e-05 (inactive) | 0.00431 (inactive) | 4.4% (inactive) | -2.41% (inactive)
7 | O=S(=O)(c1ccc(S(=O)(=O)N2CCN3CCCC3C2)cc1)N1CCCC1 (stereo not drawn) | 575 | -5.3% (inactive) | 31.8% (inactive) | 49.8% | 34.6% (inactive) | 85% | -0.359 (inactive) | -3.4e-05 (inactive) | 0.00601 (inactive) | 6.16% (inactive) | 28.2% (inactive)
8 | CC(C)[C@H](NC(=O)OC(C)(C)C)c1nnc(SCc2cccc(F)c2)o1 | 859 | 0% (inactive) | 15.1% (inactive) | 101% | -63.9% (inactive) | 122% | -0.46 (inactive) | -4.1e-06 (inactive) | 0.00385 (inactive) | 9.92% (inactive) | 19.5% (inactive)
9 | N#Cc1c2n(c(=O)[nH]c1=O)CCCCC2 | 270 | 14.4% (inactive) | 18.2% (inactive) | 113% | 16.1% (inactive) | 110% | -0.5 (inactive) | -0.000252 (inactive) | 0.00665 (inactive) | -7.37% (inactive) | 0.231% (inactive)
10 | Cc1onc(-c2c(Cl)cccc2Cl)c1C(=O)N1CCc2ccccc21 | 696 | -5.8% (inactive) | -0.7% (inactive) | 93.6% | -30.8% (inactive) | 92.5% | -0.47 (inactive) | -3.1e-05 (inactive) | 0.00899 (inactive) | 23.7% (inactive) | 23.2% (inactive)
11 | O=C(CSc1n[nH]c(-c2cccs2)n1)N1CCN(S(=O)(=O)c2ccccc2)CC1 | 785 | 13.3% (inactive) | 4.1% (inactive) | 104% | -77% (inactive) | 140% | -0.639 (inactive) | 3e-05 (inactive) | 0.0053 (inactive) | 17% (inactive) | 28.7% (inactive)
12 | O=C(CN1CCC(c2nc3ccccc3s2)CC1)NCc1cccs1 | 699 | -1% (inactive) | 12.8% (inactive) | 87.9% | -4.6% (inactive) | 103% | -0.604 (inactive) | -3.9e-05 (inactive) | 0.00309 (inactive) | -1.46% (inactive) | -58.5% (inactive)
13 | Cc1nn(-c2ccccc2)c(Cl)c1C(=O)NCC(=O)O | 296 | 3.9% (inactive) | -6.8% (inactive) | 100% | -22.6% (inactive) | 117% | -0.399 (inactive) | -6.1e-05 (inactive) | 0.00396 (inactive) | 11.2% (inactive) | 25.8% (inactive)
14 | O=C(NC1CC1)c1ccc(S(=O)(=O)NCC2CCCCC2)cc1 | 535 | -8% (inactive) | 18.7% (inactive) | 102% | -58.9% (inactive) | 112% | -0.508 (inactive) | 2.4e-05 (inactive) | 0.00635 (inactive) | 3.23% (inactive) | 5.07% (inactive)
15 | CCOC(=O)Cc1nnc(NC(=O)c2ccccc2OCC)s1 | 583 | 12.6% (inactive) | 5.3% (inactive) | 102% | -43.9% (inactive) | 123% | -0.448 (inactive) | -0.000111 (inactive) | 0.005 (inactive) | 4.48% (inactive) | 4.72% (inactive)
16 | O=C(CCc1nc2ccccc2s1)OCC(=O)N1CCN(C(=O)c2ccco2)CC1 | 641 | -7.6% (inactive) | -0.7% (inactive) | 100% | -126% (inactive) | 128% | -0.584 (inactive) | -2.7e-05 (inactive) | 0.00548 (inactive) | 14.9% (inactive) | 24.8% (inactive)
17 | CCC1CCc2c(sc3ncnc(N4CCOCC4)c23)C1 (stereo not drawn) | 588 | -4.4% (inactive) | -3.1% (inactive) | 25.7% | -4% (inactive) | 114% | -0.469 (inactive) | -4.6e-05 (inactive) | 0.00589 (inactive) | -6.27% (inactive) | 13.8% (inactive)
18 | CCCN1CC23C=CC(O2)C(C(=O)O)C3C1=O (stereo not drawn) | 833 | -8.7% (inactive) | -27.3% (inactive) | 109% | -58.4% (inactive) | 124% | -0.518 (inactive) | -8.6e-07 (inactive) | 0.00688 (inactive) | 6.27% (inactive) | 15.9% (inactive)
19 | Cn1c(SCC(=O)Nc2ccc3c(c2)oc2ccccc23)nnc1-c1ccccc1 | 403 | -1.1% (inactive) | 4.5% (inactive) | 96.1% | -52.8% (inactive) | 109% | -0.515 (inactive) | -0.000134 (active) | 0.0032 (inactive) | -1.19% (inactive) | -25.5% (inactive)
20 | Cc1nc2sc(C(c3cccs3)N3CCC(C(N)=O)CC3)c(O)n2n1 (stereo not drawn) | 625 | -3.9% (inactive) | -7.5% (inactive) | 105% | -47.4% (inactive) | 120% | -0.565 (inactive) | -4.6e-05 (inactive) | 0.00644 (inactive) | 14.6% (inactive) | 32.7% (inactive)
21 | O=C(NC1(C(=O)NC2CCCCC2)CCCCC1)c1ccc2c(c1)OCO2 | 578 | 6.3% (inactive) | 16.2% (inactive) | 96.2% | -45.8% (inactive) | 91.4% | -0.524 (inactive) | -3.1e-05 (inactive) | 0.00509 (inactive) | 7.94% (inactive) | 19% (inactive)
22 | CCN(CC)c1ccc(NC(=O)CN2C(=O)CC(C)(C)S(=O)(=O)c3ccccc32)c(C)c1 | 879 | 5.8% (inactive) | 30.2% (inactive) | 60.8% | -63.3% (inactive) | 125% | -0.465 (inactive) | -2.5e-05 (inactive) | 0.00659 (inactive) | 10.9% (inactive) | -2.32% (inactive)
23 | CC(c1ccco1)N(Cc1ccco1)C(=O)Nc1ccccc1 (stereo not drawn) | 511 | 1% (inactive) | 13.9% (inactive) | 90.3% | -45.1% (inactive) | 97.5% | -0.574 (inactive) | 5.2e-05 (inactive) | 0.00511 (inactive) | -3.9% (inactive) | -21.4% (inactive)
24 | COC(=O)c1ccccc1NC(=O)CSc1nc2c(c(=O)n(C)c(=O)n2C)n1C | 470 | 1% (inactive) | -5.1% (inactive) | 95.9% | 9.9% (inactive) | 119% | -0.382 (inactive) | 2e-05 (inactive) | 0.00766 (inactive) | -17.1% (inactive) | -34.2% (inactive)
25 | O=S(=O)(Nc1ccc(Cc2ccncc2)cc1)N1CCCC1 | 848 | -3.6% (inactive) | -0.2% (inactive) | 111% | -102% (inactive) | 130% | -0.52 (inactive) | 1.2e-05 (inactive) | 0.00557 (inactive) | 1.91% (inactive) | 2.2% (inactive)
26 | COc1cc(-c2nnc(SCc3c(F)cccc3Cl)o2)cc(OC)c1OC | 803 | 4.4% (inactive) | 8.8% (inactive) | 103% | 3.2% (inactive) | 106% | -0.493 (inactive) | -1.6e-06 (inactive) | 0.00634 (inactive) | -11.9% (inactive) | 1.41% (inactive)
27 | Cc1cc(C)cc(OCC(=O)NC2=NCCS2)c1 | 311 | -11.8% (inactive) | 2.3% (inactive) | 165% | -76% (inactive) | 115% | -0.573 (inactive) | 1.2e-05 (inactive) | 0.00659 (inactive) | -3.94% (inactive) | -24% (inactive)
28 | CCN(CC)c1ccc2cc(-c3nc4ccccc4[nH]3)c(=O)oc2c1 | 437 | 11.7% (inactive) | 90.2% (active) | 98.9% | -74.3% (inactive) | 116% | -0.313 (inactive) | 4.5e-05 (inactive) | 0 (active) | 20.9% (inactive) | 32.6% (inactive)
